Targets with a hit are over-represented here; the source holds about 8,800 in all. About 0.5% of all pairs of compound and target were hits.
Assays:
Experiment in all cases: log2 fold change, soluble protein after heating vs DMSO (PISA); higher = thermal stabilisation; K562 lysate, 10 uM; active = over 0.2 and 3.5 SD of the protein, either way, in both replicates (recomputed)
[1] = compound: C1=CC=C(C=C1)[C@H](COC2=CC3=C(C=C2)NC(=O)N3)NC(=O)C4=CC=CN(C4=O)CC5=CC(=C(C=C5)F)F
How it was run: (§1)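 Values give the log-two fold change in thermal stability against solvent controls, from duplicates. Crude K562 extract at 1 mg/mL protein, made by dounce homogenisation in PBS pH 7.4 with 1 mM MgCl2, was treated with 10 μM compound for 30 min. After 3 min heating across 48°C-58°C, aliquots were pooled, adjusted to 0.5% NP-40 at 4°C and centrifuged at 21,000xg for 90 min. The supernatant was measured by TMTpro 16plex LC-MS/MS with channel sums equalised.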

[2] = compound: CC1=C(SC2=C1C(=N[C@H](C3=NN=C(N32)C)CC(=O)N)C4=CC=C(C=C4)Cl)C
How it was run: as §1

[3] = compound: CC1=C2C(=CC=C1)N=C(N(C2=O)C3=CC=CC=C3C)CN4C=NC5=C(N=CN=C54)N
How it was run: as §1

[4] = compound: Cc1sc2c(c1C)C(c1ccc(Cl)cc1)=N[C@@H](CC(=O)OC(C)(C)C)c1nnc(C)n1-2
How it was run: as §1

[5] = compound: c1ccc([C@@H]2C[C@H]2NC2CCNCC2)cc1
How it was run: as §1

Measured: log2 fold change

EEF1AKMT4 (UniProt P0DPD7)
inactive: [1] -0.061 | [2] 0.027 | [3] -0.036 | [4] 0.017 | [5] -0.063

GALK1 isoform 2 (UniProt P51570)
inactive: [1] 0.014 | [2] 0.027 | [3] 0.035 | [4] 0.006 | [5] 0.073

FTSJ3 (UniProt Q8IY81)
inactive: [1] 0.022 | [2] -0.051 | [3] -0.007 | [4] -0.003 | [5] 0.083

FAM118B (UniProt Q9BPY3)
inactive: [1] -0.025 | [2] -0.062 | [3] -0.01 | [4] -0.018 | [5] 0.01

DUSP22 isoform 2 (UniProt Q9NRW4)
inactive: [1] 0.05 | [2] -0.068 | [3] 0.038 | [4] 0.099 | [5] -0.028

EIF3I (UniProt Q13347)
inactive: [1] -0.038 | [2] 0.022 | [3] 0.01 | [4] 0.019 | [5] 0.033

FIGNL1 (UniProt Q6PIW4)
Chain of UniProt Q6PIW4 (Q6PIW4 whole entry, looked up): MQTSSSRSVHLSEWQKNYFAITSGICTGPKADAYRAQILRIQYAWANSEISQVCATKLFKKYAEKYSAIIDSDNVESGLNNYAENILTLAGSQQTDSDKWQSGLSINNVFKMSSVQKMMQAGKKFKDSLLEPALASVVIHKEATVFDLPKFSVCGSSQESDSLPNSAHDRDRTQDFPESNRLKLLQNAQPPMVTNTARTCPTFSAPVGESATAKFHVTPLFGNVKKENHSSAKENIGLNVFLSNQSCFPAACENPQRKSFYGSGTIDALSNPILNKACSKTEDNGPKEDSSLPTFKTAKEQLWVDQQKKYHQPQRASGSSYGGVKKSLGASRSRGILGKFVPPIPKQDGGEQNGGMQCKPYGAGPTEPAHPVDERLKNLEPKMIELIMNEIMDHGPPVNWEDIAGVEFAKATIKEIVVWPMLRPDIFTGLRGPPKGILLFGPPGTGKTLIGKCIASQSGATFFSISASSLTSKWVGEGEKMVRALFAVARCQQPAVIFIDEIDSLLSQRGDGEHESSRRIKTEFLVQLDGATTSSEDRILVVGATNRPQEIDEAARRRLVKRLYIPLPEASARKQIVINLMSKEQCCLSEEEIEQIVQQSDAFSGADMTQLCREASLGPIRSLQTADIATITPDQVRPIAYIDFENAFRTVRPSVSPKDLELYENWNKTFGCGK
inactive: [1] -0.033 | [2] 0.01 | [3] 0.028 | [4] 0.051 | [5] 0.085

EPHX2 (UniProt P34913)
inactive: [1] 0.021 | [2] 0.006 | [3] 0 | [4] 0.119 | [5] -0.012

FARSA (UniProt Q9Y285)
inactive: [1] 0.028 | [2] 0.171 | [3] -0.003 | [4] -0.028 | [5] -0.009

FBXO22 (UniProt Q8NEZ5)
Chain of UniProt Q8NEZ5 (Q8NEZ5 whole entry, looked up): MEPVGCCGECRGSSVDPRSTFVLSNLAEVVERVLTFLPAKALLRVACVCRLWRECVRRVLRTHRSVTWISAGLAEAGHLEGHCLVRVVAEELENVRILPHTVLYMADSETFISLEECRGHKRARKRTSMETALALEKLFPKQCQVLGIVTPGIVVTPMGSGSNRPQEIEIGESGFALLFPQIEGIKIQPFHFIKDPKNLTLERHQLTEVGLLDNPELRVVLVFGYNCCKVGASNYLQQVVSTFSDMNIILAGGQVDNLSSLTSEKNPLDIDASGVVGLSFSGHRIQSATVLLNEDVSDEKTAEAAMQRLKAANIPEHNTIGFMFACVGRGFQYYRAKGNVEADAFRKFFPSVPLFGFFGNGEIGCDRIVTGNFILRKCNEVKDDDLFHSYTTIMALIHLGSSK
inactive: [1] -0.007 | [2] -0.004 | [3] 0.03 | [4] 0.02 | [5] 0.083

FAM53B (UniProt Q14153)
Chain of UniProt Q14153 (Q14153 whole entry, looked up): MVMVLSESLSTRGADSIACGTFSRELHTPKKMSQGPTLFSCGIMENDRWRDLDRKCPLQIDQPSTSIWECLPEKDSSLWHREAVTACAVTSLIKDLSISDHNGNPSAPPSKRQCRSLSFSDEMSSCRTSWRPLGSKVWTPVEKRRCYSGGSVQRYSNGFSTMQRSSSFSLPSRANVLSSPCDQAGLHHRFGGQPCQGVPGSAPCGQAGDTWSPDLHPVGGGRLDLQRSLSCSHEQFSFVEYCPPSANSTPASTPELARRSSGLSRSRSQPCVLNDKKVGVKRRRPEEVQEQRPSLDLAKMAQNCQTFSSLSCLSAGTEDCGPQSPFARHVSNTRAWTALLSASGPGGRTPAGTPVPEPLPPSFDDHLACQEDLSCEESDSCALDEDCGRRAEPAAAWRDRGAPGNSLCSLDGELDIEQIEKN
inactive: [1] 0.044 | [2] -0.039 | [3] 0.055 | [4] -0.088 | [5] 0.022

GCDH (UniProt Q92947)
inactive: [1] 0.034 | [2] -0.032 | [3] -0.022 | [4] -0.008 | [5] -0.004

ENO1 isoform 2 (UniProt P06733)
inactive: [1] 0.068 | [2] -0.145 | [3] 0.033 | [4] -0.062 | [5] -0.143

DYRK1A (UniProt Q13627)
inactive: [1] -0.019 | [2] 0.003 | [3] -0.014 | [4] 0.019 | [5] 0.031

ESRRA (UniProt P11474)
inactive: [1] 0.204 | [2] -0.018 | [3] 0.029 | [4] 0.046 | [5] 0.264

DUS2 (UniProt Q9NX74)
inactive: [1] 0.037 | [2] 0.018 | [3] -0.018 | [4] 0.055 | [5] 0.116

EAPP (UniProt Q56P03)
inactive: [1] 0.008 | [2] 0.048 | [3] 0.137 | [4] 0.029 | [5] -0.079

DSN1 (UniProt Q9H410)
inactive: [1] -0.012 | [2] 0.053 | [3] 0.019 | [4] -0.013 | [5] 0.02

EIF2B4 isoform 2 (UniProt Q9UI10)
inactive: [1] -0.026 | [2] 0.04 | [3] 0.037 | [4] -0.007 | [5] 0.042

EBP (UniProt Q15125)
Chain of UniProt Q15125 (Q15125 whole entry, looked up): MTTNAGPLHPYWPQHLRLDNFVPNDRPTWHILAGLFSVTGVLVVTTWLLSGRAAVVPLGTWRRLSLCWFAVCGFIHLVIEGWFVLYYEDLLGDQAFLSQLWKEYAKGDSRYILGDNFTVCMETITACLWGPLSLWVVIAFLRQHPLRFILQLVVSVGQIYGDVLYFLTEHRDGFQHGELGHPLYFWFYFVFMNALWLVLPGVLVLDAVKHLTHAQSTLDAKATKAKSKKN
inactive: [1] -0.011 | [2] -0.061 | [3] 0.022 | [4] 0.09 | [5] -0.141

EIF2AK1 (UniProt Q9BQI3)
inactive: [1] 0.006 | [2] -0.035 | [3] -0.007 | [4] -0.022 | [5] -0.041

EMP3 (UniProt P54852)
inactive: [1] 0.026 | [2] -0.028 | [3] -0.038 | [4] -0.113 | [5] -0.345

FARSB (UniProt Q9NSD9)
inactive: [1] -0.014 | [2] 0.036 | [3] -0.004 | [4] 0.02 | [5] 0.052

FKBP1A (UniProt P62942)
inactive: [1] 0.011 | [2] -0.134 | [3] -0.069 | [4] -0.01 | [5] -0.214

ETHE1 (UniProt O95571)
inactive: [1] 0.008 | [2] 0.003 | [3] 0.008 | [4] 0.048 | [5] -0.147

FAM114A2 (UniProt Q9NRY5)
inactive: [1] 0.073 | [2] -0.002 | [3] -0.027 | [4] 0.019 | [5] 0.035

FBLL1 (UniProt A6NHQ2)
inactive: [1] -0.017 | [2] 0.013 | [3] 0.037 | [4] -0.002 | [5] -0.062

DTL (UniProt Q9NZJ0)
inactive: [1] 0.033 | [2] 0.038 | [3] 0.089 | [4] -0.032 | [5] -0.01

FADS1, A0A0A0MR51
inactive: [1] 0.071 | [2] -0.019 | [3] -0.027 | [4] -0.035 | [5] 0.013

FAM83D (UniProt Q9H4H8)
Chain of UniProt Q9H4H8 (Q9H4H8 whole entry, looked up): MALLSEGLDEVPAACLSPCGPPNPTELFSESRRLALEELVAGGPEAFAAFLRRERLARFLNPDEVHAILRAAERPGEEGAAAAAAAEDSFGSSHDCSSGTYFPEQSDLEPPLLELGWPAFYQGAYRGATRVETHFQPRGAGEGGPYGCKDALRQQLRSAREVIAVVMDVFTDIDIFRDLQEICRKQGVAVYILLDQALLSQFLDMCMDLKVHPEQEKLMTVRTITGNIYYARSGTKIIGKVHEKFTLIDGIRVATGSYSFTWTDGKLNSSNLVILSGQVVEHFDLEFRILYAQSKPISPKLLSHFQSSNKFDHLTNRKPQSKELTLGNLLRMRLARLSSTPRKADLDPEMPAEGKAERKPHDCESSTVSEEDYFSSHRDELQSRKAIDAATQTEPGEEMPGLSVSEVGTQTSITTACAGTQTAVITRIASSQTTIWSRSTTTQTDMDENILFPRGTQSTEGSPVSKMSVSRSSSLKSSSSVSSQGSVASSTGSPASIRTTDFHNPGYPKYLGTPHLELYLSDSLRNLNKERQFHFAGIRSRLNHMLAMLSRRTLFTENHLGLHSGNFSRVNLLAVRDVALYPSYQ
inactive: [1] -0.021 | [2] 0.023 | [3] 0.035 | [4] -0.02 | [5] -0.006

FCHO1 (UniProt O14526)
inactive: [1] -0.026 | [2] 0.066 | [3] -0.025 | [4] 0.009 | [5] 0.027

FNBP1L (UniProt Q5T0N5)
inactive: [1] -0.082 | [2] -0.009 | [3] 0.012 | [4] -0.032 | [5] 0.029

GABPB1 isoform 3 (UniProt Q06547)
inactive: [1] 0.039 | [2] 0.052 | [3] -0.017 | [4] -0.024 | [5] -0.025

EIF1 (UniProt P41567)
inactive: [1] 0.146 | [2] -0.034 | [3] -0.031 | [4] -0.035 | [5] -0.114

GCN1 (UniProt Q92616)
inactive: [1] -0.046 | [2] 0.003 | [3] 0.019 | [4] 0.035 | [5] 0.063

EIF2D (UniProt P41214)
inactive: [1] -0.007 | [2] -0.012 | [3] 0.044 | [4] 0.003 | [5] 0.049

ECI2 (UniProt O75521)
inactive: [1] 0.019 | [2] -0.005 | [3] 0.014 | [4] -0.009 | [5] -0.045

EPN2 (UniProt O95208)
inactive: [1] -0.012 | [2] -0.017 | [3] -0.02 | [4] -0.084 | [5] -0.161

EIF2AK2 (UniProt P19525)
Chain of UniProt P19525 (P19525 whole entry, looked up): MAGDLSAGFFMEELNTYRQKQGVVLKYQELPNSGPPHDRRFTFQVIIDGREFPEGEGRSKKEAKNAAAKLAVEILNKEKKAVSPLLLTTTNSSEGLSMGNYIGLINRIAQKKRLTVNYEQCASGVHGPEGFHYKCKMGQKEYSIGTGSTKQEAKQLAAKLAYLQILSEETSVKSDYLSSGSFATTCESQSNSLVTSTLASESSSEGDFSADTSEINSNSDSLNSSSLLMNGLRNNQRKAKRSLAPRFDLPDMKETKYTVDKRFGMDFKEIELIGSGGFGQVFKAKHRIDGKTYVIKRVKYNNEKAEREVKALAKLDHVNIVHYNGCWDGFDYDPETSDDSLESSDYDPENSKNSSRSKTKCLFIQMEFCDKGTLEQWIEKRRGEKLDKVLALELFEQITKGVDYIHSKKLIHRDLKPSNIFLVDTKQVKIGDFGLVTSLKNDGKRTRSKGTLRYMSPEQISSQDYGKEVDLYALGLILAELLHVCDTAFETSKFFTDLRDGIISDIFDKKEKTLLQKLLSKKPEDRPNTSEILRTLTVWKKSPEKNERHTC
inactive: [1] 0.01 | [2] -0.002 | [3] -0.027 | [4] 0.216 | [5] 0.03

FECH isoform 2 (UniProt P22830)
inactive: [1] 0.06 | [2] -0.101 | [3] -0.126 | [4] -0.229 | [5] -0.092

EEFSEC (UniProt P57772)
Chain of UniProt P57772 (P57772 whole entry, looked up): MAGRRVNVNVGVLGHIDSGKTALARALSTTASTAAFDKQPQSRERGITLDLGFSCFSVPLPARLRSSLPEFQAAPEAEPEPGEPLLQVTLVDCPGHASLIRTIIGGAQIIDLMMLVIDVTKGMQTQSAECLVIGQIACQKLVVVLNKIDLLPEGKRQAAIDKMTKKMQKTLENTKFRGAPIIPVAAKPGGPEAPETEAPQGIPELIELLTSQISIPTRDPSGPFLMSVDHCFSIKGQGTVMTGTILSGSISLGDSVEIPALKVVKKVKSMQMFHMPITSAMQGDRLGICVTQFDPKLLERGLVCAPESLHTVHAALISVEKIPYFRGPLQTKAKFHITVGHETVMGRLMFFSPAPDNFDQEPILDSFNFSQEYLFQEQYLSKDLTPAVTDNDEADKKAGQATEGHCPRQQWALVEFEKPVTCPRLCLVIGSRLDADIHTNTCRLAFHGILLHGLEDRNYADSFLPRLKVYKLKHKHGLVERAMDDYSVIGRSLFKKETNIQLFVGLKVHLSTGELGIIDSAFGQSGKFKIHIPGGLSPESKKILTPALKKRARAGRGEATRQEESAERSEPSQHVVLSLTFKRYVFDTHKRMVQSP
inactive: [1] -0.033 | [2] -0.003 | [3] 0.009 | [4] -0.003 | [5] 0.015

EXOC1 (UniProt Q9NV70)
inactive: [1] -0.011 | [2] 0.032 | [3] 0.013 | [4] 0.02 | [5] 0.068

ERLIN1 (UniProt O75477)
inactive: [1] -0.03 | [2] 0.039 | [3] 0.02 | [4] 0.029 | [5] -0.033

EEF1AKNMT (UniProt Q8N6R0)
Chain of UniProt Q8N6R0 (Q8N6R0 whole entry, looked up): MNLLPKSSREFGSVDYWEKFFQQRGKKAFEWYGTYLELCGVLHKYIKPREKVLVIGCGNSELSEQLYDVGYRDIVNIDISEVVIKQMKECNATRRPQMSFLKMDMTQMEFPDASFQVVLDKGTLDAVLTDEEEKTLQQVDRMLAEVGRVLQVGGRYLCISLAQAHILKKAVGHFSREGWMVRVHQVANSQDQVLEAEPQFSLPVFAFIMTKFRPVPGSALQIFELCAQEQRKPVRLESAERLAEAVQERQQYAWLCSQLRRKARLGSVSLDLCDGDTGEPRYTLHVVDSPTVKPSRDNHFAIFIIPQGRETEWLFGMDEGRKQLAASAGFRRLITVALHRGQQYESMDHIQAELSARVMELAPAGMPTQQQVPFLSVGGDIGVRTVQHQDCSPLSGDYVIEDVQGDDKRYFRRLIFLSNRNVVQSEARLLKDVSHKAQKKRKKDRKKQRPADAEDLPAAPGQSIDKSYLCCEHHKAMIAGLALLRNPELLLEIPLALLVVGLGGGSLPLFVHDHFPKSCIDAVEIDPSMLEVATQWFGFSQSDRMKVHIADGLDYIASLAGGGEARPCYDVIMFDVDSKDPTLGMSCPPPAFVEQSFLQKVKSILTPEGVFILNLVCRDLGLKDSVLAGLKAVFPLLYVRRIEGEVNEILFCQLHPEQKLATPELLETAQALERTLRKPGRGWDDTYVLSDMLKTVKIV
inactive: [1] -0.012 | [2] -0.073 | [3] 0.013 | [4] 0.018 | [5] 0.042

EPB41, A0A2R8Y783
inactive: [1] -0.056 | [2] -0.031 | [3] 0.142 | [4] -0.131 | [5] 0.033

EDC3 (UniProt Q96F86)
inactive: [1] 0.036 | [2] 0 | [3] 0.028 | [4] 0.031 | [5] 0.008

FOXJ3 (UniProt Q9UPW0)
inactive: [1] 0.004 | [2] -0.072 | [3] 0.013 | [4] -0.021 | [5] -0.026

EXOC5 (UniProt O00471)
inactive: [1] -0.065 | [2] -0.002 | [3] 0.068 | [4] -0.023 | [5] 0.035

FUBP3 (UniProt Q96I24)
inactive: [1] -0.052 | [2] 0.019 | [3] -0.007 | [4] -0.01 | [5] 0.011

GAPDH (UniProt P04406)
Chain of UniProt P04406 (P04406 whole entry, looked up): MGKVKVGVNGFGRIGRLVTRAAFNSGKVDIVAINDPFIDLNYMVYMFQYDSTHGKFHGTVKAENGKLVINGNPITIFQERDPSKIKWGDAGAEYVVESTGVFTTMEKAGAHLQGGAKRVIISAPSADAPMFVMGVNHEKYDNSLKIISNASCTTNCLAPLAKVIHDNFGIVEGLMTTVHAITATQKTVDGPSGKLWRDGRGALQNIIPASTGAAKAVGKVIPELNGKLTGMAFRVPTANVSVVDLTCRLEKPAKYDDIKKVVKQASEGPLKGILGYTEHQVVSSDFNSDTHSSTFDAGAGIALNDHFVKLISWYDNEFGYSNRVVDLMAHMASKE
inactive: [1] 0.004 | [2] 0.008 | [3] -0.018 | [4] 0.008 | [5] 0.052

FAM83A (UniProt Q86UY5)
inactive: [1] 0.065 | [2] -0.023 | [3] 0.063 | [4] 0.11 | [5] -0.039

EIF2B3 (UniProt Q9NR50)
inactive: [1] -0.047 | [2] 0.008 | [3] -0.01 | [4] 0.004 | [5] 0.107

EFCAB14 (UniProt O75071)
Chain of UniProt O75071 (O75071 whole entry, looked up): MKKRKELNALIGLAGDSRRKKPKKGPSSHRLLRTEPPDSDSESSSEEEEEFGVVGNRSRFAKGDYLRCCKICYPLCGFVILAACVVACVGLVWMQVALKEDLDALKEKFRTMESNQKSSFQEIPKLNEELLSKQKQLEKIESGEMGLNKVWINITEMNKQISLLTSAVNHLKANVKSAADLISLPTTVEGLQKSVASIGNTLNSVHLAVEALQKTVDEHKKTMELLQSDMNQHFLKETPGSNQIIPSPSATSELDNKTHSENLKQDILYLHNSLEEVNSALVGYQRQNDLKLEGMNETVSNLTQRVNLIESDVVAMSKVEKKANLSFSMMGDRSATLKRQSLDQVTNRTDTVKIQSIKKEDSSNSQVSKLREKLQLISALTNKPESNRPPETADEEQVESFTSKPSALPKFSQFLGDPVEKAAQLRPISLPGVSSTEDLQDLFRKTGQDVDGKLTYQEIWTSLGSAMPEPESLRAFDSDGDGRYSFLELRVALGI
inactive: [1] 0.099 | [2] -0.074 | [3] 0.088 | [4] -0.014 | [5] 0.013
